According to PubChem BioAssay (Tox21):
Records with an inconclusive call do not appear. The source made the active and inactive calls. Calls come from the whole dose curve.

Legend:
[1] = molecular target: Acetylcholinesterase (Homo sapiens) (UniProt P22303); test: Acetylcholinesterase (AChE) small molecule antagonists: colormetric cell-based qHTS assay (AID 1347395); note: nearly all actives have a fitted effect of over 30% in size
Outline: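 AChE inhibition read colorimetrically via DTNB–thiocholine in SH-SY5Y cells. Compound 30 min, substrate 90 min, both 37 C.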

[2] = molecular target: Acetylcholinesterase (Homo sapiens) (UniProt P22303); test: Acetylcholinesterase (AChE) small molecule antagonists: enzyme-based qHTS assay (AID 1347397); conditions: Potency: AChE enzyme activity inhibition; outcome: AChE enzyme activity inhibition; note: nearly all actives have a fitted effect of over 55% in size
Outline: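 rhAChE 50 mU/mL (dispensed) + cpd or DMSO, 30 min RT; add DTNB/acetylthiocholine cocktail, 10 min RT; colorimetric thiocholine readout. qHTS, 1536-well format.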

[3] = molecular target: Acetylcholinesterase (Homo sapiens) (UniProt P22303); test: Acetylcholinesterase (AChE) small molecule antagonists: fluorescence cell-based qHTS assay (AID 1347398); conditions: Potency: AChE activity; outcome: AChE activity; note: nearly all actives have a fitted effect of over 50% in size
Outline: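 Read-out is Thiolite Green fluorescence at Ex/Em = 490/520 nm, formed by reaction with thiocholine released when cellular AChE in SH-SY5Y cells hydrolyzes acetylthiocholine. Compounds were preincubated 30 min at 37 C before substrate.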

[4] = molecular target: Acetylcholinesterase (Homo sapiens) (UniProt P22303); test: Acetylcholinesterase (AChE) small molecule antagonists: enzyme-based qHTS assay with human liver microsomes (AID 1347399); conditions: Potency: qHTS inhibition; outcome: qHTS inhibition; note: nearly all actives have a fitted effect of over 60% in size
Outline: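 Recombinant human AChE (50 mU/mL in the enzyme mix) and human liver microsomes (0.25 mg/mL final) were preincubated with compound and NADPH (0.25 mg/mL final) for 30 min at 37 C. Acetylthiocholine/DTNB was then added; thiocholine was read colorimetrically after 10 min at room temperature.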
% is set by controls: 0 for no effect and ±100 for the full control effect.

Acetylcholinesterase (Homo sapiens), sequence (P22303 whole entry, looked up): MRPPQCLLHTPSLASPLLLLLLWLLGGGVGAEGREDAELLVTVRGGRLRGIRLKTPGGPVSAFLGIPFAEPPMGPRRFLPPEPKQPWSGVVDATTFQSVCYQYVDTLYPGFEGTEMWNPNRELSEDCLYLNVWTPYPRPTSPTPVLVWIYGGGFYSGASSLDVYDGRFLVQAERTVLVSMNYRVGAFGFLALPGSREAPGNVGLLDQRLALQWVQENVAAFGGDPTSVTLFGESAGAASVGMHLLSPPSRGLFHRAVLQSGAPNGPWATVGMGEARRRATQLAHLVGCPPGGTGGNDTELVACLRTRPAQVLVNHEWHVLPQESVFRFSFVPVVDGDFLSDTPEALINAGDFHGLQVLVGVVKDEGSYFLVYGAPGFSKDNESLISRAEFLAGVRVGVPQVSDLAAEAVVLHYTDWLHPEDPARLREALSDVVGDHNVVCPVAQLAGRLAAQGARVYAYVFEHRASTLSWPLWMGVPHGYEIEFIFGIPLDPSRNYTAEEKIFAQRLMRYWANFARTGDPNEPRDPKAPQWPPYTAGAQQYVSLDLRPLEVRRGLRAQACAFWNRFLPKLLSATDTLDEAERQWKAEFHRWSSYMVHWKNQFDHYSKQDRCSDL

CC(=O)Nc1cccc(N)c1
inactive: Potency [1] | Potency [2] | Potency [3] | Potency [4]

COP(=O)(O)OP(=O)(O)OC
inactive: Potency [1] | Potency [2] | Potency [3] | Potency [4]

CC(C)=CCC/C(C)=C/C=N/O
inactive: Potency [1] | Potency [2] | Potency [3] | Potency [4]

O=C(O)[C@@H]1CSCN1
inactive: Potency [1] | Potency [2] | Potency [3] | Potency [4]

O=CCCc1ccccc1
inactive: Potency [1] | Potency [2] | Potency [3] | Potency [4]

CC[N+](CC)(CC)CCOC(=O)C(C1CCCC1)C1CCCC1
inactive: Potency [1] | Potency [2] | Potency [3] | Potency [4]

C=CC(=O)OCCCl
inactive: Potency [1] | Potency [2] | Potency [3] | Potency [4]

C=CC(C)(CCC=C(C)C)OC(=O)CC (stereo not given)
inactive: Potency [1] | Potency [2] | Potency [3] | Potency [4]

CCCCCCc1ccc(N)cc1
inactive: Potency [1] | Potency [2] | Potency [3] | Potency [4]

CC(=O)OCC(=O)[C@@]12OC(C)(C)O[C@@H]1C[C@H]1[C@@H]3C[C@H](F)C4=CC(=O)C=C[C@]4(C)[C@@]3(F)[C@@H](O)C[C@@]12C
inactive: Potency [1] | Potency [2] | Potency [3] | Potency [4]

Cc1cccc(CN2CCN(C(c3ccccc3)c3ccc(Cl)cc3)CC2)c1 (stereo not given)
inactive: Potency [1] | Potency [2] | Potency [3] | Potency [4]

CCC(C)NC(N)=O (stereo not given)
inactive: Potency [1] | Potency [2] | Potency [3] | Potency [4]

O=C1OC(CN2CCOCC2)CN1/N=C/c1ccc([N+](=O)[O-])o1 (stereo not given)
inactive: Potency [1] | Potency [2] | Potency [3] | Potency [4]

COc1cc(OC)cc(OC)c1
inactive: Potency [1] | Potency [2] | Potency [3] | Potency [4]

CC(=O)OC(OC(C)=O)c1ccc([N+](=O)[O-])o1
inactive: Potency [1] | Potency [2] | Potency [3] | Potency [4]

NC(Cc1ccc(Cl)cc1)C(=O)O (stereo not given)
inactive: activity, negative = inhibition [1] 1.17% [at 0.435 µM] | activity change, negative = inhibition [2] 0.0464% [at 0.435 µM] | activity change, negative = inhibition [3] 9.18% [at 0.439 µM] | activity change, negative = inhibition [4] -1.76% [at 0.435 µM]

COC(=O)CC#N
inactive: Potency [1] | Potency [2] | Potency [3] | Potency [4]

CC(C)(COC(=O)c1ccccc1)COC(=O)c1ccccc1
inactive: Potency [1] | Potency [2] | Potency [3] | Potency [4]

CC(=O)Nc1ccc(OCCOCCOc2ccc(NC(C)=O)cc2)cc1
inactive: Potency [1] | Potency [2] | Potency [3] | Potency [4]

CCCCCCCCCCC=O
inactive: Potency [1] | Potency [2] | Potency [3] | Potency [4]

CCOC(=O)COc1cc(-n2ncc(C(F)(F)F)c(C)c2=O)c(F)cc1Cl
inactive: Potency [1] | Potency [2] | Potency [3] | Potency [4]

C1=COCCC1
inactive: Potency [1] | Potency [2] | Potency [3] | Potency [4]

CC(C)(O)Cc1ccccc1
inactive: Potency [1] | Potency [2] | Potency [3] | Potency [4]

CCc1ccc(C)nc1
inactive: Potency [1] | Potency [2] | Potency [3] | Potency [4]

CC(=O)[C@H]1[C@H](C#N)C[C@H]2[C@@H]3CC=C4C[C@@H](O)CC[C@]4(C)[C@H]3CC[C@@]21C
inactive: Potency [1] | Potency [2] | Potency [3] | Potency [4]

N#Cc1c(F)cccc1F
inactive: Potency [1] | Potency [2] | Potency [3] | Potency [4]

CC(S)C(=O)NCC(=O)O (stereo not given)
inactive: Potency [1] | Potency [2] | Potency [3] | Potency [4]

CC(C)(O)C(=O)O
inactive: Potency [1] | Potency [2] | Potency [3] | Potency [4]

CCc1ccc(C=O)cc1
inactive: Potency [1] | Potency [2] | Potency [3] | Potency [4]

CCC(=O)OC/C=C(\C)CCC=C(C)C
inactive: Potency [1] | Potency [2] | Potency [3] | Potency [4]
